# EPAC2 ag: EPAC2 (human) agonism | EPAC2 activation, biochemical qHTS; response scale: 100% = 6.5 mM cAMP response | Q8WZA2 | 360,000 tested, 0.079% active | Potency, µM (highest dose often 154 µM), actives largely listed as activators; note: nearly all actives have a fitted effect of over 50% in size
#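 Each well held 100 nM EPAC2, 250 nM RAP1B-BODIPY-GDP and 50 uM GDP. Fluorescence, read at 5-min intervals to 30 min, was referenced to a 6.5 mM cAMP positive control.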
# BRCA1 expr up: increases BRCA1 expression; 380,000 tested, 1.1% active; MCF7-BRCA1-FFLuc reporter, luminescence, 48 h; response scale: scaled: vehicle 0%, 10 µM genistein 100%; Potency, µM (doses to about 46.1 µM), actives largely listed as activators; AID 624202; note: nearly all actives have a fitted effect of over 80% in size
#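 Quantitative HTS in MCF7 cells stably reporting BRCA1 expression via firefly luciferase. Compound treatment lasts 48 h at 37 °C in phenol-red free MEM. Activation is expressed relative to genistein at 10 microM and DMSO.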
# EPAC2 antag: EPAC2 (human) antagonism; Q8WZA2; 360,000 tested, 0.18% active; Potency, µM (series often up to 114 µM), usual class: inhibitors; EPAC2 GEF exchange of Rap1B-BODIPY-GDP, fluorescence; note: nearly all actives have a fitted effect of over 45% in size
# EPAC1 agonist: activates human EPAC1 exchange factor | 360,000 tested, 0.073% active | Potency, µM (doses to about 154 µM), usual class: activators | O95398 | EPAC1 agonist qHTS, biochemical assay; response scale: 100% = response to 6.5 mM cAMP | AID 720707; note: nearly all actives have a fitted effect of over 60% in size
# Target sequence (O95398 whole entry, looked up): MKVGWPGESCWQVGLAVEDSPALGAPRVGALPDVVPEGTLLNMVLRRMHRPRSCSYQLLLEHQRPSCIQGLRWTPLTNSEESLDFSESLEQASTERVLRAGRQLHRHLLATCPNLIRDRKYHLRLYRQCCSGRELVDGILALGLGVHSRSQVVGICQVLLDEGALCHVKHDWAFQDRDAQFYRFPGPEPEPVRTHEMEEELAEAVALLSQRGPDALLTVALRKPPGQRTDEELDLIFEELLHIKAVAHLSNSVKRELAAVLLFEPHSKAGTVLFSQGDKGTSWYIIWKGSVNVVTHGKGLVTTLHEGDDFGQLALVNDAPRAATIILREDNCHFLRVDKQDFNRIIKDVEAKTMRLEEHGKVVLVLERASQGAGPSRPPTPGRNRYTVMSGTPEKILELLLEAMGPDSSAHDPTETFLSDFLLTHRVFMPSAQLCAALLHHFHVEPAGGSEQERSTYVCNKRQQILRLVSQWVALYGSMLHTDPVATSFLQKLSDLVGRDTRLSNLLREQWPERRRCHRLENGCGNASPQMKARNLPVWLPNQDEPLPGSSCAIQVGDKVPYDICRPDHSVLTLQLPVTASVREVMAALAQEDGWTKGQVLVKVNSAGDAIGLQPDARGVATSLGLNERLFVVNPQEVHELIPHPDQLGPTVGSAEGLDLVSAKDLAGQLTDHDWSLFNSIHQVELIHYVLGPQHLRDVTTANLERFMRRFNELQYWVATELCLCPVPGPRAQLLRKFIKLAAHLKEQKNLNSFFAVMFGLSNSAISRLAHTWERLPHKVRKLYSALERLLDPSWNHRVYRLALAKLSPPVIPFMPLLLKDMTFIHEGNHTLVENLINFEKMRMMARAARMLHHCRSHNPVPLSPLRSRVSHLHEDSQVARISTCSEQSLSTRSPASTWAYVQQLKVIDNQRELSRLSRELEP
#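 Normalized to 6.5 mM cAMP, activity reflects EPAC1-catalysed release of BODIPY-GDP from Rap1B, followed kinetically over 30 min at 480 nm excitation, 540 nm emission. Reaction contained 100 nM EPAC1, 250 nM Rap1B-BODIPY-GDP, 50 uM GDP.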
# USP1-UAF1 inh: blocks the human USP1/UAF1 deubiquitinase complex | O94782 | recombinant USP1/UAF1, Ub-Rhodamine cleavage fluorescence | Potency, µM (doses to about 57.1 µM), most hits filed as inhibitors | 390,000 tested, 0.23% active | AID 743255; note: nearly all actives have a fitted effect of over 60% in size
#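 USP1/UAF1 complex at 1 nM was preincubated with compound for 15 min at room temperature, then Ub-Rho substrate (150nM final) was added. Fluorescence (480/540 nm) was read kinetically, 6 reads every 60 seconds.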
# EPAC1 antagonist: EPAC1 (human) antagonism | EPAC1 GEF assay, Rap1b-BODIPY-GDP exchange fluorescence | Potency, µM (titrated, usually from 115 µM), hits mostly inhibitors | 360,000 tested, 0.14% active | AID 720709; note: nearly all actives have a fitted effect of over 50% in size
# Numbers stand for hits; – = inactive; ? = inconclusive; · = not tested or not shown. Rows were chosen to be rich in hits. Some 1.4% of all compounds tested hit in one or more screens of this group. Calls come from the whole dose curve; as a rule, active = well fitted curve in the direction sought with a large enough effect; inconclusive = small, poorly fitted or top-dose-only effect, or another doubt; inactive = no such curve, though single readings can be large; an effect the other way counts as inactive or inconclusive.
SMILES,EPAC2 ag,BRCA1 expr up,EPAC2 antag,EPAC1 agonist,USP1-UAF1 inh,EPAC1 antagonist
C/C(O)=C(/C#N)c1nc2ccccc2[nH]1,–,–,–,–,–,–
Cc1ccc(C(=O)NCC(=O)N(C)Cc2ccccc2C)s1,–,11µM,–,–,–,–
S=C(NCCc1ccccc1)Nc1ccccn1,–,10µM,–,–,–,–
COc1ccc(C)cc1NC(=O)C(=O)NCC1(c2ccccc2)CCCC1,·,·,·,·,–,·
COc1ccc(CCOC(=O)c2ccc(NC(=O)CC#N)cc2)cc1,–,–,–,–,–,–
CNC(=O)CCCN1C(=O)CCn2nc(-c3cn(C)c4ccccc34)cc21,·,·,·,·,–,·
C[C@H](CO)N1C[C@H](C)[C@H](CN(C)S(=O)(=O)c2cccc(F)c2)OCc2ccccc2-c2c(n(C)c3ccccc23)C1=O,–,–,–,–,–,–
CCOc1cccc(C2C=C(c3ccc4c(c3)OCO4)NC(c3ccc(Br)cc3)N2)c1O (stereo not given),·,–,·,·,·,·
O=C(CC1Sc2ccccc2NC1=O)NNc1cc(Cl)ccc1Cl (stereo not given),–,–,–,–,–,–
COc1ccc(C(=O)OCCc2ccc(O)cc2)cc1,–,5.01µM,–,–,–,–
CC(/C=N/NC(=O)c1ccncc1)=C\c1ccc(C(C)C)cc1,–,8.91µM,–,–,–,–
CC/C(C)=N\N=C\c1c(O)n(CC)c2cc(C3=NNC(=O)CC3)ccc12,–,–,–,–,–,–
N/C(Cc1cccs1)=N\OC(=O)COc1ccccc1Cl,–,12.6µM,–,–,–,–
O=C(OCC(=O)N1CCCCC1)c1c[nH]c2ccccc12,–,6.31µM,–,–,–,–
C[C@H]1CN([C@@H](C)CO)C(=O)CCCn2nncc2CO[C@H]1CN(C)C(=O)Nc1cccc(Oc2ccccn2)c1,–,–,–,–,–,?
CS(=O)(=O)N1CCCCC1c1cc(C(=O)Nc2ccccc2Cl)no1 (stereo not given),–,–,–,–,·,–
FC(F)C(F)(F)Oc1cccc(Nc2nccn3c(-c4cccc5ccccc45)cnc23)c1,–,–,–,–,·,–
CC(=O)NC(c1cccc(F)c1)c1nc(-c2cc3ccccc3o2)cs1 (stereo not given),–,–,–,–,·,–
O=C(N/N=C/c1ccccc1Cl)c1[nH]c2ccc(Br)cc2c1-c1ccccc1,–,–,–,112µM,?,–
C=CCn1nc(-c2ccccc2)cc1C(=O)OCC,–,–,–,–,–,–
Cc1ccsc1/C=N/Nc1nc2ccccc2[nH]1,–,?,–,–,–,–
COCCN1C(=O)CCC1(C)C(=O)Nc1c(C)cccc1C (stereo not given),–,–,–,–,·,–
CCOc1ccc(NC(=S)N2CCN(S(=O)(=O)c3ccc(OC)cc3)CC2)cc1,–,–,–,–,–,–
O=C(Nc1nccs1)c1cncc(Br)c1,–,3.5µM,–,–,–,–
Nc1ccc(NC(=O)NC2CCCCC2)cc1,–,–,–,–,–,–
C/C(=N\NC(=O)Cn1nc(C)cc1C)c1ccc([N+](=O)[O-])cc1,–,–,–,–,–,–
CCOC(=O)c1sc(NC(=O)c2ccc(Cl)s2)cc1C,–,4.5µM,–,–,–,–
COc1ccc(C(=O)COC(=O)c2cc(=O)[nH]c3ccccc23)c(OC)c1,–,13µM,–,–,–,–
Cc1ccn2cc(-c3cnoc3C)nc2c1,–,10µM,–,–,–,–
Cc1cccc2nc(CSc3ccc(Cl)cc3)cn12,–,4.5µM,–,–,?,?
